Compound activity from PubChem BioAssay.
Only some compounds are listed: those with a hit (about 5.6% of all), similar ones and a draw of the others.
CtBP-E1A inh: inhibitors of CtBP/E1A interaction | 340,000 compounds, 0.49% hits | AlphaScreen GST-E1A/His-CtBP binding, 1536-well; active compounds read low | activity change, % (test concentration not listed); in the data active = activity change below about -65%; inconclusive = mostly about -30% to -63%
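Homogeneous bead-based format: GST-tagged E1A captured on glutathione donor beads, His-tagged CtBP on nickel acceptor beads; compounds precede bead addition by 2 h at 37 °C.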
Gal4-VP16 FLuc: Gal4-VP16 reporter inhibition counter-screen | Potency, µM (top dose mostly 53.6 µM), for the others: at the top dose activity, negative = inhibition, most hits filed as inhibitors | AID 2546 | Drosophila S2 Gal4-VP16 UAS-luciferase, luminescence, 20 h | 310,000 compounds, 3.5% hits;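 also: Gal4-VP16 expression switched on by copper sulfate through the metallothionein promoter; potency is read from the fitted curve at half-maximal effect; nearly all actives have a fitted effect of over 50% in size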
Six1-Eya2 blk: blocks human Six1 binding to Eya2 | Q15475+O00167 | AlphaScreen GST-Six1/His-Eya2 binding, biochemical; active compounds read low | activity change, % (test concentration not listed) | 360,000 compounds, 0.56% hits | AID 651725; in the data active = activity change below about -65%; inconclusive = mostly about -30% to -63%
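AlphaScreen luminescence read after one hour at 37 °C in darkness. Pin-transferred compounds met GST-Six1 and His-Eya2 protein (5X stock 250 nM/500 nM) plus glutathione donor and Ni-chelate acceptor beads (5X, 50 ug/mL).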
PKM2 activator: activators of human pyruvate kinase M2. 260,000 compounds, 0.34% hits. AID 1631. purified PKM2, Kinase-Glo ATP luminescence, activation; response scale: 0% is enzyme alone, no compound. Potency, µM (highest dose often 57.5 µM), inactives show at the highest dose activation, usual class: activators; also: potency is read from the fitted curve at half-maximal effect; nearly all actives have a fitted effect of over 55% in size
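ATP formation by purified human PK-M2, quantified via coupled luciferase luminescence after 1 h at room temperature with 0.1 mM ADP and 0.5 mM PEP final.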
RORgamma inh: ROR gamma (mouse) transcription inhibition. P51450. Drosophila S2 Gal4-RORgamma UAS-luciferase reporter, 20 h. Potency, µM (series often up to 53.6 µM), for inactives: top-dose activity change, negative = inhibition, hits mostly inhibitors. 310,000 compounds, 5.4% hits; also: potency is read from the fitted curve at half-maximal effect; nearly all actives have a fitted effect of over 60% in size
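Drosophila S2 cells stably expressing Gal4-DBD/mouse RORγ fusion under metallothionein promoter plus UAS-luciferase; compound 1 h, then 700 uM CuSO4 induction for 20 h at ambient temperature; inhibition read as reduced luminescence.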
Active calls of the source: *; ? = inconclusive; · = no result given; [ ] = another dose, or the depositor's remark. Unless noted, calls follow the shape of the dose curve; as a rule, active = well fitted curve in the direction sought with a large enough effect; inconclusive = small, poorly fitted or top-dose-only effect, or another doubt; inactive = no such curve, though single readings can be large; an effect the other way counts as inactive or inconclusive. % is scaled to controls: 0 for no effect and ±100 for the full control effect.

SMILES | CtBP-E1A inh | Gal4-VP16 FLuc | Six1-Eya2 blk | PKM2 activator | RORgamma inh
COc1ccc(Nc2nc(N)nc(CN3CCC(Cc4ccccc4)CC3)n2)cc1 | -1 | ? | -18 | -4% | 11µM*
CCC(=O)Nc1nnc(-c2ccc(Cl)s2)o1 | · | 13µM* | 2 | -5% | 7.1µM*
Cc1cccc(C(=O)NC(=S)Nc2ccccc2C(=O)O)c1 | -7 | -10% | -8 | 1% | 1%
Cc1ccccc1Nc1nc(N)nc(CN(C)c2ccccc2)n1 | -10 | -4% | -14 | -2% | 3%
C[C@H](N)C(=O)N[C@@H](Cc1ccc(F)cc1)C(=O)N[C@@H](CCCN=C(N)N)C(=O)N[C@@H](CC1CCCCC1)C(=O)N[C@@H](CCCCN=C(N)N)C(=O)N[C@@H](Cc1ccc(O)cc1)C(N)=O | · | 1% | · | · | 15%
COc1ccc(C2=C/C(=C\c3cccc(OC(C)=O)c3)C(=O)O2)cc1 | -12 | ? | 3 | ? | 7.1µM*
Cn1c(=O)[nH]c(=O)c2c1nc1n2CCCN1Cc1ccccc1 | 5 | -4% | 0 | 8% | 3%
O=C1/C(=C/Nc2ccc3c(c2)OCO3)CCc2ccccc21 | 4 | 11µM* | -14 | -71% | -71%
Oc1ccccc1CC=NC1CCCCC1 | 4 | · | 0 | · | ·
Cc1c(CN(C)C(=O)/C=C/c2ccc([N+](=O)[O-])cc2)cnn1C | 22 | 18% | 18 | 1% | 32%
O=C(NCC(c1cccs1)N1CCOCC1)c1cc(S(=O)(=O)N2CCOCC2)ccc1Cl (stereo not drawn) | -22 | · | 4 | · | ·
CN(C)CCCNc1cc(C(C)(C)C)nc2c(-c3ccc(Cl)cc3)cnn12 | 3 | 14µM* | 8 | 1% | 2µM*
O=C(NCc1ccccc1C(F)(F)F)c1cccc2c1C(=O)c1ccc(N3CCCCC3)cc1S2(=O)=O | 4 | · | 14 | · | ·
Cc1ccc(NC(=S)NC(=O)c2ccc(F)cc2)cc1S(=O)(=O)Nc1ccccc1Cl | -3 | 6.3µM* | -30 | 3% | 4.5µM*
Cc1cccnc1NC(=O)c1ccc(C(=O)c2ccccc2)cc1 | 8 | · | 3 | · | ·
COc1ccccc1NC(=O)c1cc2ccc(O)cc2o/c1=N\O | -24 | 2.2µM* | -22 | 20% | 0.89µM*
CC1Cc2ccccc2N1Cc1nc2cc(C(F)(F)F)ccc2c(=O)[nH]1 (stereo not drawn) | 6 | -2% | -1 | -3% | 1%
O=C(COC(=O)C1CC2CCCC(C1)C2=O)NNC(=O)c1ccccc1F (stereo not drawn) | -2 | · | 6 | · | ·
Cc1ccn2c(NC(=O)c3ccccc3)c(-c3ccccc3)nc2c1 | -2 | 8% | -1 | 4% | ?
Cc1ccnc(NC(=O)/C=C/c2ccccc2Cl)c1 | -1 | 5.6µM* | 12 | 6% | 3.5µM*
O=C(CN(C(=O)CCC(=O)Nc1nccs1)c1cccc(F)c1)NCc1ccc(F)cc1 | 6 | -5% | 1 | 4% | 35µM*
Cc1ccc2cc(/C=N/NC(=O)c3ccccc3O)c(Cl)nc2c1 | -12 | ? | -12 | ? | 2.8µM*
C[n+]1ccn(CC(=O)c2cccs2)c1 | -2 | -6% | 6 | 0% | 10µM*
CC(C)Oc1ccc(/C=C(/NC(=O)c2ccccc2)C(=O)NCCC(=O)O)cc1 | -1 | -17% | 3 | -3% | 11µM*
O=C(Cc1ccc(F)cc1)NCC1CCCO1 (stereo not drawn) | -2 | -21% | 0 | -8% | 11µM*
SMILES | CtBP-E1A inh | Gal4-VP16 FLuc | Six1-Eya2 blk | PKM2 activator | RORgamma inh
O=S(=O)(c1ccc(F)c(F)c1F)N1CCN(C(=S)Nc2ccccc2)CC1 | -1 | -15% | 1 | -1% | -16%
CCOc1cccc(-c2cc(NCCc3ccccn3)n3nccc3n2)c1 | 7 | · | 1 | · | ·
O=C(CSc1nc2ccccc2n1CCc1ccccc1)N1CCOCC1 | 3 | -1% | 0 | -5% | 65%
O=[N+]([O-])c1cccc(N/N=C/c2cc([N+](=O)[O-])ccc2O)c1 | -10 | -10% | -17 | 1% | -35%
COc1ccc2nc(N=Nc3ccc(N(C)C)cc3)sc2c1 | -25 | 1.4µM* | ? | -21% | 14µM*
CN1CCN(S(=O)(=O)c2ccc(NC(=S)NC(=O)c3ccc(Cl)cc3)cc2)CC1 | -26 | ? | ? | -19% | 3.2µM*
COc1ccccc1NS(=O)(=O)c1cc(NC(=O)c2ccccc2C)ccc1N1CCOCC1 | 15 | · | -5 | · | ·
Cn1nc(CC(=O)NCc2ccc(C(F)(F)F)cc2)c2ccccc2c1=O | -3 | ? | 2 | -11% | 19%
